IL2 activator = IL-2 activation; IL-2 activation reporter assay, cell-based qHTS; stimulated with anti-CD3/CD4/CD28 beads; in transgenic mouse T cells; AID 652025; activation, % (series mostly up to about 46 µM); 360,000 tested, 0.065% active; in the data active means activation above about 50%; inconclusive means mostly about 30% to 49%; further: 0% is about no effect
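Unstimulated transgenic mouse T cells, 750 per well, received compound and, after 60 minutes, anti-CD3/anti-CD4 bead plus anti-CD28 stimulation. EGFP and DsRed were quantified after 18 hours.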
BRCA1 expr act = increases BRCA1 expression. MCF7-BRCA1-FFLuc reporter, luminescence, 48 h; response scale: scaled: vehicle 0%, 10 µM genistein 100%. Potency, µM (doses to about 46.1 µM), for the others: at the highest dose activation, actives largely listed as activators. 380,000 tested, 1.1% active. AID 624202; further: potency means the concentration at half of the fitted maximal effect; nearly all actives have a fitted effect of over 80% in size
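Compounds are tested at multiple concentrations on MCF7 BRCA1-luciferase reporter cells seeded at 2000 per well; after 48 h, a single luminescence end-point is taken and curves fitted to the normalized data.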
Mito fusion yeast = mitochondrial division inhibition or fusion activation; Potency, µM (highest dose often 46.1 µM), inactives show at the highest dose growth rescue (activation), usual class: activators; 320,000 tested, 0.23% active; AID 485298; S. cerevisiae fusion-defective mutant growth rescue, CellTiterGlo 48 h; further: potency means the concentration at half of the fitted maximal effect; % of control where 0% means no effect; nearly all actives have a fitted effect of over 45% in size
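Read-out: ATP-based luminescence (CellTiterGlo, 10 min ambient) reporting growth of fusion-defective ts yeast after 48 hours at 37C on glycerol/ethanol YPEG medium in the presence of compound.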
PTHR1 agonist = agonists of human PTHR1 parathyroid hormone receptor; Q03431; HEK293 GP2 PTHR1 cells, GloSensor cAMP luminescence, 1 h; Potency, µM (doses to about 115 µM), without a hit: at the highest dose activation, usual class: activators; 410,000 tested, 0.075% active; further: potency means the concentration at half of the fitted maximal effect; nearly all actives have a fitted effect of over 55% in size
Target sequence (Q03431 whole entry, looked up): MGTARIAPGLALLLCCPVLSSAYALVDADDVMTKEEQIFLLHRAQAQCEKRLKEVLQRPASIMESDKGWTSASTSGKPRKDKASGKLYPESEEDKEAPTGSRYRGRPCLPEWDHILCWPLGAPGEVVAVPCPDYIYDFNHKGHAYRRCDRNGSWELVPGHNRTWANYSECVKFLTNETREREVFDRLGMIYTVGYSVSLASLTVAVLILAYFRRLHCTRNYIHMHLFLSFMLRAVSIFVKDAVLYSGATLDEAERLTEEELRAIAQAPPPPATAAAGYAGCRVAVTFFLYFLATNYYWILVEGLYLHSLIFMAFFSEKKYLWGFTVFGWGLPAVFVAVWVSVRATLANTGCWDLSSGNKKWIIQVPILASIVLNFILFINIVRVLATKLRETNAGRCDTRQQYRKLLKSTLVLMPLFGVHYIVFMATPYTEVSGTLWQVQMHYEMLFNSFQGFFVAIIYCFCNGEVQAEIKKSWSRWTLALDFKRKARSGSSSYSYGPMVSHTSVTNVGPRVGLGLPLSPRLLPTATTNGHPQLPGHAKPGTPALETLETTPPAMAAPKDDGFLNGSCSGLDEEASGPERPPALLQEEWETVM
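HEK-293-derived GP2 cells expressing PTHR1 and a GloSensor cAMP reporter, 3,000/well, plated overnight, given luciferin plus IBMX (each 0.5 mM as added) for 1 h at 37 °C, then compound for 1 h at 37 °C. Luminescence was read after 15 min at room temperature.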
Chronic BCR inh = inhibitors of chronic active B-cell receptor signaling; 340,000 tested, 0.05% active; Potency, µM (doses to about 46.1 µM), inactives show at the top dose activity change, negative = inhibition, usual class: inhibitors; ABC-DLBCL IkBa-CBG/CBR reporter, luminescence ratio, 4 h; active means well fitted inhibition curve with a large enough effect in the signal ratio, with a control signal flat, not every such curve was filed as active; inconclusive means small, poorly fitted or top-dose-only effect, or effect the other way, or a change in a side signal; the % refers to the signal ratio;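 further: potency means the concentration at half of the fitted maximal effect; plate controls were basal doxycycline-induced cells for no effect and cells given 10 µM MG132 for full effect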
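Doxycycline induced both beetle luciferases in TMD8 lymphoma cells; IKK-driven degradation limits the IkappaBalpha-fused green signal, while red luminescence normalises for cell number and nonspecific effects. Compounds tested up to 46 uM, 4 hrs.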
TCR act = T cell receptor activation; primary human leukocytes, anti-CD3, IL-2 HTRF, 48 h; Potency, µM (top dose mostly 9.22 µM), for the others: at the highest dose activation of IL-2 secretion, hits mostly activators; 330,000 tested, under 10 active; AID 504894; further: % of control where 0% means no effect
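Human primary leukocytes + a-CD3 beads + cpd, 48 hr; IL-2 in supernatant by HTRF (ex 320nm / em 665nm). No co-stimulatory signal supplied.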
* = called active by the depositor; i = inactive; ? = inconclusive; · = no result given; [ ] = another dose, or the depositor's remark. Hits are enriched below; roughly 1.3% of the tested compounds scored in any of these assays. Unless noted, the call rests on the fitted dose curve; in most records, active means well fitted curve in the direction sought with a large enough effect; inconclusive means small, poorly fitted or top-dose-only effect, or another doubt; inactive means no such curve, though single readings can be large; an effect the other way counts as inactive or inconclusive.

SMILES	IL2 activator	BRCA1 expr act	Mito fusion yeast	PTHR1 agonist	Chronic BCR inh	TCR act
CCn1c2ccccc2c2cc(/C=C3/C=Cc4ccccc43)ccc21	·	-42%	·	·	·	·
O=C(Nc1ccc(SC(F)F)cc1)c1ccccc1F	-2	?	3%	-42%	?	-1%
COC(=O)c1ccc(COC(=O)c2cccnc2Cl)cc1	1	13µM*	1%	-13%	-1%	3%
CCCCn1c(N)c(N(CCOC)C(=O)c2cc(S(=O)(=O)N3CCOCC3)ccc2Cl)c(=O)[nH]c1=O	0	12%	·	0%	·	13%
OC(c1ccc(F)cc1)c1ncc(-c2ccccc2Cl)[nH]1 (stereo not drawn)	1	11µM*	·	-20%	·	·
COc1ccccc1-c1nnc(SCc2ccccn2)n1C	-2	0%	-2%	i	?	·
CCN(CC)S(=O)(=O)c1cc(-c2nnc(Nc3ccc(OC)c(C(N)=O)c3)c3ccccc23)ccc1C	·	·	·	-48%	·	·
O=C(O)c1ccccc1Nc1ccccc1C(=O)O	-2	4%	3%	14%[57.5 µM]	6%	3%
O=C(COc1ccc(Cl)cc1Br)NC(=O)NC1CCCC1	0	13µM*	23%	-31%	8%	-6%
c1csc(CSc2nc3ccccc3s2)c1	-2	7.9µM*	8%	-14%[57.5 µM]	?	·
Nc1nc(CSC(=S)N2CCCCC2)nc(Nc2ccccc2)n1	-2	14µM*	6%	i	?	-7%
CCC(C)Sc1nnc(NC(=O)c2ccco2)s1 (stereo not drawn)	-1	101%	·	i	·	-3%
Fc1ccccc1N1CCN(C(c2ccccn2)c2nnnn2C2CCCCC2)CC1 (stereo not drawn)	-2	-3%	13µM*	-10%[57.5 µM]	-2%	2%
NC(=O)C1CCN(c2nc(-c3ccc(Br)cc3)cs2)CC1	-3	1.8µM*	-27%	i	?	1%[46.1 µM]
O=C(Nc1cccnc1)c1coc(=O)c2ccccc12	1	-5%	-6%	i	18µM*	-1%
Nc1nc2ccccc2n1/N=C/c1ccc2c(c1)OCO2	1	5.6µM*	-5%	-12%	11%	5%
COc1cc(SC)ccc1C(=O)N1CCC(Cc2ccccc2)CC1	·	·	21µM*	·	·	·
O=C(N/N=C/c1ccc(O)cc1)c1cc[n+](Cc2ccccc2)cc1	-1	-4%	-2%	i	-6%	-6%[46.1 µM]
O=C(COC(=O)C12CC3CC(CC(Br)(C3)C1)C2)Nc1cccc(S(=O)(=O)N2CCOCC2)c1	-1	-17%	·	-29%	?	-2%[46.1 µM]
COc1ccc(C2CC(c3ccc(F)cc3)=NN2c2ccccc2)cc1OC (stereo not drawn)	1	32%	-4%	-11%	-1%	·
O=C(Nc1ccc(F)cc1)c1ccccc1	-4	11µM*	-3%	-11%[57.5 µM]	?	-8%
Cc1ccc(NC(=O)c2oc3ccccc3c2NC(=O)c2cc3ccccc3o2)cc1	·	5%	·	-47%	·	·
O=C(c1ccc(-c2ccccc2Cl)o1)N1CCN(c2ccccc2O)CC1	-1	-45%	18µM*	i	-13%	-1%
N#Cc1ncc(Br)cn1	·	0%	·	·	·	·
Nc1ccc(C#Cc2ccccc2)cc1	0	41%	3%	i	-2%	0%
SMILES	IL2 activator	BRCA1 expr act	Mito fusion yeast	PTHR1 agonist	Chronic BCR inh	TCR act
CC(C)n1c(=O)c2ccccc2n1Cc1cn(Cc2cccnc2)nn1	1	4%	·	0%	·	·
COc1cccc(NC(=O)c2ccc(NC(=O)C(C)C)cc2)c1	1	10µM*	0%	-19%	?	-2%
CCN(CC)C(=O)N1CCN(/[N+]([O-])=N/Oc2ccc([N+](=O)[O-])cc2[N+](=O)[O-])CC1	·	5%	·	·	·	·
O=C(Nc1cccc(Nc2ccccc2)c1)c1cnn2c1NC(=C1CC1)C=C2C(F)F	·	0%	·	·	·	·
CC(C)(C)c1cc(NS(=O)(=O)c2cccs2)no1	1	-2%	0%	-6%	5%	0%
OC[C@H]1O[C@@H](n2cnc3c(NC4CCCCC4)ncnc32)[C@H](O)[C@@H]1O	·	·	-5%	·	·	·
O=C(Nc1cccc(C(F)(F)F)c1)C1CC(=O)N(Cc2ccco2)C1 (stereo not drawn)	9	2%	·	-25%	·	·
COc1ccc(OC(=O)c2cnn(-c3ccccc3)c2C)cc1	0	10µM*	14%	-24%[57.5 µM]	?	5%
Brc1ccccc1OCCCOc1cccc2cccnc12	-1	8.9µM*	-13%	-35%	?	·
O=C(Nc1ccc2c(c1)OCCO2)c1c(F)cccc1F	0	2.5µM*	6%	-8%	-20%	·
COc1cccc2sc3cc(NCCCN4CCOCC4)ccc3c(=O)c12	-2	10µM*	·	-3%	-3%	-3%
CSc1ccc(CNc2ccccn2)cc1	0	10µM*	-1%	-5%	-1%	3%
CCOc1ccc(/C=C/C(=O)c2ccccc2)cc1	0	13µM*	-8%	-43%	?	11%
C[C@]12c3[nH]c4ccccc4c3CCN1C(=O)C(CC(=O)NCCCn1ccnc1)C[C@@H]2C(=O)N1CCCCC1 (stereo partly drawn)	1	-33%	·	i	-1%	-1%
CC(=O)O/N=C(\N)c1ccc(-c2csnn2)cc1	1	11µM*	-3%	-15%	?	3%
Fc1cccc(/C=N/Nc2nc3ccccc3[nH]2)c1	-1	4.5µM*	-2%	i	0%	-3%
Cc1ccc(Nc2nc(CSc3nnc(-c4ccccc4)n3C)cs2)cc1	-2	3.5µM*	16%	-34%	?	0%[46.1 µM]
COc1ccc(C(=O)Nc2ccc(NS(=O)(=O)c3ccccc3)cc2)cc1OC	-3	-30%	0%	-13%	?	2%
CN1CCN(/N=C/c2ccc(OCc3ccccc3)cc2)CC1	1	7.9µM*	-3%	-47%	?	-3%
Cc1cc(C(=O)NCc2csc(-c3ccccc3)n2)no1	-3	10µM*	-4%	-3%	?	12%
CCN(CC)C(=O)C1CC(c2ccc(OC)cc2)=NO1 (stereo not drawn)	2	10µM*	2%	i	?	1%
Cc1ccc(CNC(=O)Nc2ccccc2)cc1	-1	3.5µM*	-4%	-12%[57.5 µM]	-9%	4%
COc1cccc(NC(=O)Nc2ccc(Br)cn2)c1	-3	11µM*	5%	-8%	-20%	1%

From PubChem BioAssay
